This note sets out measurements from ChEMBL document CHEMBL4513216, “Probing the Open Global Health Chemical Diversity Library for Multistage-Active Starting Points for Next-Generation Antimalarials” (ACS Infect Dis, 2020).

Each structure is given as a SMILES string. About 8,600 (12%) of roughly 69,000 compounds showed an effect of 50% or more. Only a selection was taken, and strong results are over-represented in it overall.

The subject of the assay is Plasmodium berghei. Nature of the assay: Screen against P. berghei liver stage (PbLuc), transformed with Luciferase, at 10uM. Type of assay: functional, HepG2. The conditions noted are these: tested at 10 uM.
Turning to `CCOCc1nn(CC2CC2)c2c1CN(Cc1cccs1)CC2`, the INHIBITION is 64.7%.
Next, `Cc1cnn(CCNCc2csc(-c3ccsc3)n2)c1`: -69.15%; `CC(=O)N1CCc2c(nc(N(C)C)nc2N(C)CCC2CCCCO2)C1` (centres undefined): -10.4%; `CC(=O)c1ccc(OCC(=O)c2cccn2C)cc1`: -175%.
As for `CNC(=O)[C@H]1C[C@@H]2CN(S(=O)(=O)c3ccc(OC)cc3)C[C@@H]2N1C`, the INHIBITION was 46.6%.
Next, `CC1CC(=O)c2cc(C(=O)N3CCc4ccccc4C3)c(=O)[nH]c2C1` (centres undefined): 10.9%; `COc1ccc(CN2C[C@@H]3CN(Cc4ccoc4)C[C@@H]3C2=O)cc1`: -4.82%; `CN1CCOCC12CCN(c1ccc(C#N)cc1)CC2`: -15.3%.
Under `O=C1NCC(C(=O)Nc2ccc(=O)n(Cc3ccccc3Cl)c2)N1` (centres undefined) stands 26.8%.
Under `CN1CCN(C(=O)c2cc(NC(=O)c3ccccc3)n(C)n2)CC1` stands 46.6%.
As to `COCC(C)N(Cc1ccccc1OC)C(=O)c1cc(C)[nH]c(=O)c1` (centres undefined), the INHIBITION came to 29.4%.
Under `Cn1ccnc1CNC(=O)CCc1cccc(F)c1` stands -0.35%; under `COc1ccc(C(=O)N2C[C@@H](NC(=O)N(C)C)[C@H](C(C)C)C2)c(OC)n1`, 54.6%; under `Cc1ccc(N2CCC(Nc3ccc4nnc(C)n4n3)CC2)nc1`, 58.7%.
With `CC(C)(C)CC(=O)NCC(=O)Nc1ccn(Cc2cccnc2)n1`, the INHIBITION is 21.6%.
Under `O=C1CCCc2[nH]c(=O)c(C(=O)N3CCc4ccccc4C3)cc21` stands 14.1%; under `CCc1nc(C2CCCN2CCC(=O)N2CCc3ccccc32)no1` (centres undefined), 46.2%; under `CN1[C@H](CN2CCCC2)C[C@@H]2CN(C(=O)Cc3cccs3)CC[C@@H]21`, 49.1%.
Next, `O=C(Nc1ccc(CCN2CCOCC2)cc1)C1CCC1`: 26.25%; `CCOCCCNC(=O)N(C)Cc1ccc(SC)c(OC)c1`: 12.6%.
Next, `CS(=O)(=O)N[C@@H]1CN(C(=O)c2ccccn2)C[C@@H]2CCCO[C@@H]21`: 34.6%; `Cc1nnc(NCC2(c3ccc(Cl)cc3Cl)CCOCC2)c(C#N)c1C`: 52.9%.
As to `CC(C)CN1CCC(NC(=O)c2ccc(F)cc2Cl)CC1`, the INHIBITION is on record as -23.4%.
On to `CC(C)NC(=O)N1CC[C@@H](N(C)C)[C@@H]1Cc1ccncc1`, for which the INHIBITION is 28.2%.
Under `Cc1ccc2c(n1)N(C)CCN(Cc1cnn(C)c1)C2` stands 49.4%; under `c1ccc(CN2CC[C@@H]3O[C@@H](COCC4CCOCC4)CC[C@@H]32)nc1`, 22.7%.
Under `COc1nc2ccccc2cc1CN1CCCC(CNC(C)=O)C1` (centres undefined) stands 21.85%; under `O=C(Nc1ncnc2c1CCC2)c1ccc2c(c1)OCO2`, -19.7%.
With `O=C(CC1CC1)N1CCN(Cc2ccncc2)c2ncccc2C1`, the INHIBITION is given as -45.8%.
Under `COCCN1CCN(S(=O)(=O)C2CC2)Cc2ccc(C)nc21` stands 0.804%; under `Cc1ccc(F)c(NC(=O)NCCCn2nc3ccccn3c2=O)c1`, -0.113%.
Next, `O=C(c1cnccn1)N1CCN(c2ccnc3ccsc23)CC1`: -7.46%; `CCC(C)(C)n1nnnc1C(c1cccs1)N1CCCCC1` (centres undefined): 21.7%; `c1cnn(CCNCc2nnc(C3CC3)o2)c1`: 53.5%.
Next, `CC(C)(NS(C)(=O)=O)c1nc(-c2ccncc2)no1`: 22%.
In the case of `Cc1ccc(S(=O)(=O)N2CCC(c3n[nH]cc3C)C2)cc1` (centres undefined), the INHIBITION is recorded as 32.8%.
Under `CSc1ccccc1C(C(=O)O)N(C)CC1CCOCC1` (centres undefined) stands -0.27%; under `c1cc(CN2CCC3(CCOCC3COCC3CC3)CC2)co1` (centres undefined), 38.3%.
In the case of `Cc1nc[nH]c1-c1nccn1CCN1CCCOC1=O`, the INHIBITION came out at 39.6%.
Under `Cc1ccccc1C(CNc1ncnc2c1CCNC2)N(C)C` (centres undefined) stands -2.98%; under `NS(=O)(=O)CCNC(=O)c1ccc(-c2ccc(F)cc2)cc1F`, -33.2%; under `COC1CCN(c2ccc(NC(=O)C3CC3)cc2C(F)(F)F)CC1`, 95.8%.
Next, `Fc1ccc(-c2nc(CN3CCn4c(nnc4C4CC4)C3)co2)cc1`: -21.7%; `CNc1nc(C)cc(NCc2cc(C)cc3c(C)c(C)[nH]c23)n1`: 87.9%; `COc1ccc(CN2CC[C@H](O)[C@@H]2Cc2cnn(C)c2)cc1`: 47.4%.
Next, `COc1cc(C2CC(=O)Nc3c2cnn3C)ccc1O` (centres undefined): 10.9%.
Take `CC(=O)N1CCC(NC(=O)N(C)Cc2c(C)noc2C)CC1`: the INHIBITION amounted to -35.61%.
Next, `CC(C)c1cc(N[C@H](C(N)=O)C(C)C)n2nccc2n1`: 55.2%; `COc1ccccc1OCCCN1CCNC1=O`: 12.9%; `CC(C)[C@H]1CN(Cc2c[nH]cn2)C[C@@H]1NC(=O)CC1CCC1`: 57.3%.
In the case of `COc1cccc(S(=O)(=O)NC2CNC(=O)C2)c1` (centres undefined), the INHIBITION came to -12.2%.
Next, `CC(C)(C)NC(=O)N1CCC(Oc2ccc(C(F)(F)F)cn2)CC1`: 86.3%.
Under `Cc1cnn(CC2CCCN2Cc2nccn2CC(F)(F)F)c1` (centres undefined) stands -10.1%.
Next, `CCN1C[C@H]2CCN(C(=O)Nc3ccccc3C)CC[C@H]2S1(=O)=O`: 50.6%.
